Screens as filed in PubChem BioAssay.
DRV1 agonist: qHTS for Agonists of Human Resolvin D1 Receptor DRV1; activation, % at 76.9 µM; 48,000 compounds, 2.5% hits; CHO-K1 GPR32 beta-arrestin PathHunter luminescence, 90 min; zero percent set by DMSO-only wells;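 active means activation of at least 60% and not above a set upper limit, about 1 call in 100 departs from these limits; inconclusive means activation of 40% to 60%, or above that upper limit; inactive means activation under 40%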
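Cells are plated overnight, treated with compounds in DMSO for 90 minutes at 37 °C, and developed with PathHunter detection reagent for 1 hour before luminescence is read; signal reflects beta-arrestin binding to GPR32 in engineered CHO-K1 cells.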
NTMT1 inhibitor: Primary qHTS for Inhibitors of N-terminal methyltransferase 1 (NTMT1): MTaseGlo Assay. N-terminal Xaa-Pro-Lys N-methyltransferase 1 (Homo sapiens), Q9BV86. 59,000 compounds, 2.5% hits. AID 1645870, 2021. Potency, µM (series often up to 114 µM), actives largely listed as inhibitors. NTMT1 MTase-Glo SAH luminescence, purified enzyme; further: nearly all actives have a fitted effect of over 65% in size
SKOV3 invasion: Primary qHTS assay for Inhibitors of ovarian cancer metastasis using an organotypic tumor microenvironment (TME) model; AID 1963576, 2024; 46,000 compounds, 0.1% hits; SKOV3ip1-GFP adhesion/invasion on 3D omental model, fluorescence; Potency, µM (series often up to 45.8 µM), usual class: inhibitors; further: nearly all actives have a fitted effect of over 65% in size
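Adhesion/invasion was scored as fixed GFP-labeled SKOV3ip1 cell counts (488/509 nm), normalized to DMSO and tomatine controls. Cancer cells in serum-free medium, with four compound doses (0.36-46 umol/L), sat 2 hr at RT then 16 hr at 37 C on a 48 hr fibroblast/mesothelial/ECM culture.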
FH mod: Identification of activators of human fumarate hydratase by quantitative high-throughput screening; 54,000 compounds, 0.22% hits; FH coupled MDH/diaphorase resazurin fluorescence, 15 min; Fumarate hydratase, mitochondrial (Homo sapiens), P07954; AID 1347055, 2019; Potency, µM (highest dose often 79.9 µM), most hits filed as inhibitors; further: the screen sought activators but most active calls are inhibition curves; nearly all actives have a fitted effect of over 45% in size
Target sequence (P07954 whole entry, looked up): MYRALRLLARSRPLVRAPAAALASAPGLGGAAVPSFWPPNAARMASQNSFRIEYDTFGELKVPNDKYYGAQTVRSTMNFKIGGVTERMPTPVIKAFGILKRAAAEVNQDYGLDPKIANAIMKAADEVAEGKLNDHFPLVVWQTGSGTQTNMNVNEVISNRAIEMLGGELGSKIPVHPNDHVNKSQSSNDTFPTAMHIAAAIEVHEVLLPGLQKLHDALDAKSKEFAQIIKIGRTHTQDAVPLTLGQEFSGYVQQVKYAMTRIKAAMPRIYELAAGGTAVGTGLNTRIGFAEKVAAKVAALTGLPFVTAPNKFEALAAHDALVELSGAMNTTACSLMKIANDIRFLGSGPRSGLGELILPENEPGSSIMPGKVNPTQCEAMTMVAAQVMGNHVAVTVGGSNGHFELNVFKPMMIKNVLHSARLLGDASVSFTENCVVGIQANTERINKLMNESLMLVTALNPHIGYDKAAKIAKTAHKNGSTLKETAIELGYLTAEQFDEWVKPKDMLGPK
Of the large screens only hits and unclear results are named; the others gave an inactive call; ! = not active in a repeat. Compounds with a hit are over-represented: about 3.9% of the library has one in this group of screens. Unless noted, the call rests on the fitted dose curve; in most records, active means well fitted curve in the direction sought with a large enough effect; inconclusive means small, poorly fitted or top-dose-only effect, or another doubt; inactive means no such curve, though single readings can be large; an effect the other way counts as inactive or inconclusive.

O=C(COc1ccccc1)NC1CC(=O)N(c2ccc3c(c2)OCCO3)C1 (configuration not stated)	none
COC(=O)CSc1nnc2n(-c3ccccc3)c(=O)c3c4c(sc3n12)COC(C(C)C)C4 (configuration not stated)	DRV1 agonist 65
COC(=O)C[C@H]1C(C)(C)[C@H](OC(=O)C(C)C)C2CC3=C4CC(=O)O[C@@H](c5ccoc5)[C@]4(C)CCC3[C@@]1(C)C2=O (some centres not stated)	none (no result: DRV1 agonist, SKOV3 invasion)
COc1ccccc1N1CCN(CC(O)COc2cc(C)cc(C)c2)CC1 (configuration not stated)	none
Cc1cc2[nH]c(=O)c(=O)[nH]c2cc1S(=O)(=O)N1CCN(c2ccccc2F)CC1	DRV1 agonist 70
C=CC(=O)N1CC[C@@H](Oc2nc(Nc3ccc(N4CCC(N5CCN(C)CC5)CC4)cc3)c(C(N)=O)nc2CC)C1	NTMT1 inhibitor 4µM (no result: DRV1 agonist, SKOV3 invasion, FH mod)
O=C(Nc1ccc(-c2ccccc2)cc1)[C@H](Cc1ccc(O[S+](=O)([O-])c2cccc3cnccc23)cc1)N[S+](=O)([O-])c1cccc2cnccc12	none (no result: DRV1 agonist, SKOV3 invasion, FH mod)
O=C(Cc1ccc(F)cc1)NCCc1csc2nc(-c3ccccc3F)nn12	DRV1 agonist 62
O=C(CC(c1ccccc1)c1cc(Br)ccc1O)NCC1(c2ccccc2)CCCC1 (configuration not stated)	DRV1 agonist 108, SKOV3 invasion inconclusive (no result: NTMT1 inhibitor, FH mod)
O=C(O)c1cc2cccc([N+](=O)[O-])c2[nH]1	none (no result: DRV1 agonist, SKOV3 invasion)
C1=C/COCc2cc(ccc2OCCN2CCCC2)Nc2nccc(n2)-c2cccc(c2)COC/1	NTMT1 inhibitor 25µM (no result: DRV1 agonist, SKOV3 invasion)
O=c1c2ccc(F)cc2nc2sc(Nc3ccc4c(c3)CCC4)nn12	none (no result: DRV1 agonist, SKOV3 invasion, FH mod)
O=C(NCCCN1CCN(c2ccc(F)cc2)CC1)c1cc2c(s1)-c1ccccc1OC2	DRV1 agonist 80, FH mod inconclusive
Cc1ccc(CSc2nc3ccc(NC(=O)CC(C)C)cc3s2)cc1	none
Cc1cc2[nH]c(=O)c(=O)[nH]c2cc1S(=O)(=O)N1CCN(c2cccc(C)c2C)CC1	NTMT1 inhibitor inconclusive
Cc1cc(C)c2c(CC(=O)Nc3nnc(C(C)C)s3)coc2c1	DRV1 agonist 65, SKOV3 invasion inconclusive
COc1c(C)c(OCC(O)C(C)(C)O)cc2c1CNC2=O (configuration not stated)	none (no result: DRV1 agonist, SKOV3 invasion)
NC(=O)CSc1nc2ccc(NC(=O)COc3ccccc3)cc2s1	DRV1 agonist 70
Cc1ccc(CCNC(=O)c2cc3c(s2)-c2c(C)cccc2OC3)cc1	NTMT1 inhibitor 89µM
Cc1cc2ncc(-c3ccccc3)nc2cc1C	NTMT1 inhibitor 45µM (no result: DRV1 agonist, SKOV3 invasion)
CC(C)OC(=O)[C@H](C)N[P@](=O)(OC[C@H]1O[C@@H](n2ccc(=O)[nH]c2=O)[C@](C)(F)[C@@H]1O)Oc1ccccc1	none (no result: DRV1 agonist, SKOV3 invasion, FH mod)
O=C1NC(=O)/C(=C/c2ccc3nccc(-c4ccncc4)c3c2)S1	NTMT1 inhibitor inconclusive, FH mod 32µM (no result: DRV1 agonist, SKOV3 invasion)
O=c1cc(-c2ccc(O)c(O)c2)oc2cc(O)cc(O)c12	NTMT1 inhibitor 32µM! (no result: DRV1 agonist)
c1ccc(CNc2nc(-c3cccs3)nc3ccccc23)cc1	none (no result: DRV1 agonist, SKOV3 invasion, FH mod)
O=C1NC(=O)/C(=C/c2ccc3nccnc3c2)S1	none (no result: SKOV3 invasion)
COC(=O)c1c(SC)nc2ccccc2c1OCc1ccc(C)cc1C	FH mod 35µM
COc1cc2c(c(OC)c1O)C(c1ccc(O)cc1)C1C(=O)OC3C(COC(=O)C1=C2)OC(CO)(OC1OC(COC(=O)/C=C/c2ccc(OC4OC(C)C(O)C(O)C4O)cc2)C(O)C(O)C1O)C3O (configuration not stated)	none (no result: DRV1 agonist, SKOV3 invasion)
CCc1ccc(Sc2cc(C(=O)NC(C)CC)c3ccccc3n2)cc1 (configuration not stated)	DRV1 agonist 75
CC(C)S(=O)(=O)c1ccc2nccc(Nc3ccc4scnc4c3)c2c1	none (no result: DRV1 agonist, SKOV3 invasion)
Cc1csc(NC(=O)c2sc3nc4c(c(C(F)(F)F)c3c2N)CCC4)n1	NTMT1 inhibitor 27µM! (no result: DRV1 agonist)
O=C(c1ccc(CSc2nc3ccncc3n2Cc2ccc(F)cc2)cc1)N1CCCCCC1	DRV1 agonist 61
COC(=O)C1=C2Nc3ccccc3C23CCN2CCCC(C(C)O)(C1)C23 (configuration not stated)	none (no result: DRV1 agonist, SKOV3 invasion)
COc1ccc(OC)c(C2C(C#N)=C(N)Oc3n[nH]c(-c4ccc5ccccc5c4)c32)c1 (configuration not stated)	none (no result: DRV1 agonist, SKOV3 invasion)
N#CC(=C(N)Sc1ccccc1N)C(C#N)=C(N)Sc1ccccc1N	none (no result: DRV1 agonist)
CC(=O)Nc1cc(-c2ccccc2)nn1Cc1cccc(Cl)c1	none
Fc1cc(Nc2nc(-c3ccncc3)nc3ccccc23)ccc1OCC(F)(F)F	none (no result: DRV1 agonist, SKOV3 invasion, FH mod)
